Drawing on PubChem BioAssay (EPA / NIEHS), this text covers AC50 and outcome for 16 compounds.

Inconclusive results are not listed. The source made the active and inactive calls. How the source made its calls, unless noted: active means hit-call score of the fitted dose curve at least 0.9, where 1 is the maximum; inconclusive means response in the unintended direction; inactive means score below 0.9.

Read-out in assay [1]: Cytochrome P450 2B6 (Homo sapiens) (UniProt P20813)
The experiment in a line: CLD_CYP2B6_48hr: CellzDirect (CLD) Gene Expression Assay for xenobiotic metabolism (CYP2B6) at 48 hours (AID 2283699).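 Further: actives raise transcript level above DMSO so potency reflects induction.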 The essentials:
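CYP2B6 transcript induction, read by quantitative nuclease protection (S1 digestion, chemiluminescent detection) 48 h after dosing, is fitted upward against 0.2% DMSO. Cultured human liver primary cells, two donor preparations, received fresh chemical daily over multiple concentrations.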

Read-out in assay [2]: Cytochrome P450 2C9 (Homo sapiens) (UniProt P11712)
The experiment in a line: CLD_CYP2C9_48hr: CellzDirect (CLD) Gene Expression Assay for xenobiotic metabolism (CYP2C9) at 48 hours (AID 2283701; active means hit-call score of the fitted dose curve at least 0.9, where 1 is the maximum; inactive means score below 0.9). The method in brief: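 mRNA level measured by quantitative nuclease protection (S1 digestion, chemiluminescent detection) in lysates of human primary hepatocytes exposed 48 h with daily re-dosing. Induction fitted positively versus 0.2% DMSO; morphology-based cytotoxicity flagged yes/no.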

Read-out in assay [3]: xenobiotic metabolism (CYP1A2), CYP1A2 (gene 1544)
The experiment in a line: CLD_CYP1A2_48hr: CellzDirect (CLD) Gene Expression Assay for xenobiotic metabolism (CYP1A2) at 48 hours (AID 2283703). The essentials: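 Cytotoxicity was flagged yes/no from morphology, while CYP1A2 transcript induction was detected by qNPA chemiluminescence after a 48-hour exposure. Human primary hepatocyte cultures from separate donors received fresh dosing solutions daily over two days, with 0.2% DMSO as vehicle and baseline.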

Read-out in assay [4]: Broad substrate specificity ATP-binding cassette transporter ABCG2 (Homo sapiens) (UniProt Q9UNQ0)
The experiment in a line: CLD_ABCG2_48hr: CellzDirect (CLD) Gene Expression Assay for ABC Transporter (ABCG2) at 48 hours (AID 2283704).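 On AC50: potency for induction of ABCG2 mRNA above the DMSO baseline.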 The method in brief: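 ABCG2 transcript measured at 48 h by quantitative nuclease protection (chemiluminescent) and fitted for increase relative to 0.2% DMSO. Hepatocyte cultures from separate donors got fresh compound daily over two days; morphology annotated cytotoxicity.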

Read-out in assay [5]: xenobiotic metabolism (CYP1A1), CYP1A1 (gene 1543)
The experiment in a line: CLD_CYP1A1_48hr: CellzDirect (CLD) Gene Expression Assay for xenobiotic metabolism (CYP1A1) at 48 hours (AID 2283705). The method in brief:
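CYP1A1 transcript measured by quantitative nuclease protection (chemiluminescent) 48 h after two daily treatments of human hepatocyte cultures, versus 0.2% DMSO. Morphology-based cytotoxicity flags accompany data; two donor preparations used.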

Read-out in assay [6]: glucuronosyltransferase (UGT1A1), UGT1A1 (gene 54658)
The experiment in a line: CLD_UGT1A1_48hr: CellzDirect (CLD) Gene Expression Assay for glucuronosyltransferase (UGT1A1) at 48 hours (AID 2283709).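 Further: actives increase expression relative to DMSO so potency refers to induction.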 The method in brief: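 Quantitative nuclease protection assay (chemiluminescent) for UGT1A1 mRNA at 48 h in human hepatocyte cultures from two donors, redosed daily with fresh solutions. Induction fitted relative to 0.2% DMSO; phase-contrast morphology annotated cytotoxicity.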

Assay [7] is described as follows: Tanguay_ZF_120hpf_ActivityScore_legacy: (Legacy) Oregon State University Tanguay Lab 120 Hour Post-fertilization zebrafish Assay Score for Activity (AID 2283742).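 On AC50: dechorionated Tropical 5D wild-type zebrafish embryos held singly per well.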 The essentials: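 Binary scoring of mortality and morphology by brightfield at 24 and 120 hpf, summarised into one activity score from 18 components relative to DMSO. Wild-type Tropical 5D zebrafish, chorion removed at 4 hpf, static exposure 6–120 hpf, 28 °C.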

Assay [8] in a line: STM_H9_OrnithineISnorm_perc: Stemina devTOX quickPredict H9 human embryonic stem cell (hESC)-based Assay for Ornithine (ORN) Metabolite Biomarker, Normalized (AID 2283712; active means hit-call score of the fitted dose curve at least 0.9, where 1 is the maximum; inactive means score below 0.9;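 further: ornithine released into spent medium during last day measured by mass spectrometry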). The method in brief: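 UPLC-HRMS readout: endogenous ornithine EIC area / 13C-ORN internal standard, then % of 0.1% DMSO median. H9 hESCs (pluripotent), 72h exposure, re-dosed with fresh media q24h; last 24-h spent media, deproteinized in 40% acetonitrile.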

Assay [9] is described as follows: STM_H9_CystineISnorm_perc: Stemina devTOX quickPredict H9 human embryonic stem cell (hESC)-based Assay for Cystine (CYSS) Metabolite Biomarker, Normalized (AID 2283713; active means hit-call score of the fitted dose curve at least 0.9, where 1 is the maximum; inactive means score below 0.9). The essentials:
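UPLC-HRMS read-out: endogenous cystine peak area in spent medium, normalized to isotope-labeled internal standard and to median of 0.1% DMSO controls. Pluripotent H9 cells, 72h exposure, daily medium/compound replenishment; medium from last 24h sampled.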

The nature of assay [10]: CEETOX_H295R_MTT_cell_viability: Viability Assessment in the CeeTox HT-H295R MTT Assay (AID 2283718; active means hit-call score of the fitted dose curve at least 0.9, where 1 is the maximum; inactive means score below 0.9;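 on AC50: curve fitted both ways so AC50 may mark viability loss or gain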). The essentials: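 MTT reduction (0.5 mg/ml, 4 h at 37 C; absorbance at 570 and 650 nm) gave viability as background-corrected percent change versus controls. H295R cells had 48 h forskolin (10 uM) prestimulation, then 48 h chemical exposure at 0.1% DMSO.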
Read-out in assay [11]: sulfotransferase (SULT2A), SULT2A1 (gene 6822)
The experiment in a line: CLD_SULT2A_48hr: CellzDirect (CLD) Gene Expression Assay for sulfotransferase (SULT2A) at 48 hours (AID 2283710).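 Further: hits raise SULT2A1 transcript above the 0.2% DMSO vehicle baseline.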 The essentials:
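SULT2A1 transcript measured by qNPA chemiluminescence in human primary hepatocyte cultures after 48 h, with fresh dosing solutions on two consecutive days; gain-of-signal fitting against 0.2% DMSO vehicle; cytotoxicity annotated from phase-contrast morphology.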

Assay [12] can be described thus: CLD_ACTIN_48hr: CellzDirect (CLD) Gene Expression Assay for Baseline Control (Actin) at 48 hours (AID 2283702). The essentials: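 Background-control actin mRNA read by qNPA chemiluminescence at 48 h. Human hepatocyte cultures from two donors received fresh multi-concentration chemical doses daily for two days; 0.2% DMSO served as vehicle baseline.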
Read-out in assay [13]: alkyl and aryl transferase (GSTA2), GSTA2 (gene 2939)
The experiment in a line: CLD_GSTA2_48hr: CellzDirect (CLD) Gene Expression Assay for alkyl and aryl transferase (GSTA2) at 48 hours (AID 2283708).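 Further: active means mRNA induction above DMSO vehicle baseline.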 The essentials:
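GSTA2 mRNA quantified by qNPA chemiluminescence in human primary hepatocyte lysates after 48 h of daily fresh chemical dosing. Increases fitted against 0.2% DMSO vehicle baseline; cytotoxicity from morphology annotated yes/no.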

In assay [14] the test system is Thyroperoxidase (TPO), gene 445522. The experiment in a line: CCTE_Simmons_GUA_TPO: CCTE's Guaiacol Assay for Thyroperoxidase (TPO) Inhibition, Simmons Lab (AID 2283750). The essentials: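 Porcine thyroid microsomes (25 ug) in 200mM potassium phosphate, preincubated 30 s at 37C with compound (8 concentrations, 5 nM–87.5 uM) and 35mM guaiacol; 1mM H2O2 starts reaction. Absorbance change at 450nm over first 80 s; loss of signal versus DMSO, three replicates.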

Broad substrate specificity ATP-binding cassette transporter ABCG2 (Homo sapiens), sequence (Q9UNQ0 whole entry, looked up): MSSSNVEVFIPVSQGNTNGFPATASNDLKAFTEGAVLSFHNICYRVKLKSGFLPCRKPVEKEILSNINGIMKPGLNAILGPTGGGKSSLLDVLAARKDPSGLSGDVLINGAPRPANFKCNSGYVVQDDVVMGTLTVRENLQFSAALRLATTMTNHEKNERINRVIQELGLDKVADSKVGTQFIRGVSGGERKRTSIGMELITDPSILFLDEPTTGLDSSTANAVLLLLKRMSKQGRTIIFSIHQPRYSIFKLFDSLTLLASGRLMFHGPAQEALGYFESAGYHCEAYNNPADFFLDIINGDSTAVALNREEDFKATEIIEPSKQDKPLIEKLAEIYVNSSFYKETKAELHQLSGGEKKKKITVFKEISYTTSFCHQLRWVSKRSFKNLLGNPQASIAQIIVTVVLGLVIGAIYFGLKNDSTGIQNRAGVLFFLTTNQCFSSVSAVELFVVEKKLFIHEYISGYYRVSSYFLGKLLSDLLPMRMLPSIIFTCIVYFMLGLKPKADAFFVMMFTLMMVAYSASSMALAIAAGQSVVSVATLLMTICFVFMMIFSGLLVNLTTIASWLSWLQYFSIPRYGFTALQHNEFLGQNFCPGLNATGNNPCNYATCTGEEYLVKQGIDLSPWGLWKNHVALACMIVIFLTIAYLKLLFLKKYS

In the case of `CC(C)N1C(=O)N(c2ccccc2)CSC1=NC(C)(C)C`, the AC50 in [1] is 4.31 µM (active); in assay [5] it was 33.6 µM (active). The compound was classed as inactive in assay [2], in assay [3], in assay [4], in assay [6] and in assay [7].

As for `CCOP(=S)(OCC)Oc1nc(Cl)n(C(C)C)n1`, the AC50 in assay [1] was 0.427 µM (active); in assay [3] it was 5.78 µM (active); in [5] it was 5.35 µM (active); in assay [9], 50.5 µM (active). The call in assay [2], in assay [8], in [10] and in assay [7] was inactive.

For `Cc1cc(C)nc(Nc2ccccc2)n1`, the AC50 in assay [1] was 1.61 µM (active); in [3], 7.9 µM (active); in assay [5], 3.97 µM (active); in assay [9], 7.74 µM (active). Also, the outcome in assay [2], in assay [11], in assay [8] and in assay [7] was inactive.

`N#CN=C1SCCN1Cc1ccc(Cl)nc1`: in assay [1], the AC50 was 9.25 µM (active). The call in assay [2], in assay [3], in [4], in assay [6], in [8] and in assay [9] was inactive. The outcome in [10] and in assay [7] was inactive.

Take `Clc1cccc(C(Cl)(Cl)Cl)n1`: the AC50 in [1] was 1.47 µM (active); in assay [5] it was 3.97 µM (active); in [8], 19.7 µM (active). For the same compound, the compound was classed as inactive in assay [2], in assay [12], in assay [3], in [4], in [9] and in [7].

As for `CS(=O)(=O)c1ccc(C(=O)C2C(=O)CCCC2=O)c([N+](=O)[O-])c1`, the compound was called inactive in assay [1], in assay [2], in assay [12], in [3], in assay [4] and in assay [6]. Also, the result in [8], in [9] and in [7] was inactive.

On to `CCCCC(O)(Cn1cncn1)c1ccc(Cl)cc1Cl` (configuration not stated), for which the AC50 in assay [1] was 0.63 µM (active); in [3] it was 3.97 µM (active); in [5], 20 µM (active); in assay [8] it was 85.1 µM (active); in [9] it was 78.9 µM (active). Further, the compound was called inactive in assay [2], in assay [12], in assay [4] and in [7].

In the case of `COC(=O)NC(=S)Nc1ccccc1NC(=S)NC(=O)OC`, the concentration at half-maximal activity (AC50) is 20 µM (active) in assay [1], 15.7 µM (active) in [3], 3.32 µM (active) in assay [5] and 49.6 µM (active) in assay [14]. The result in assay [2], in assay [12], in [4], in assay [13], in assay [6] and in [10] was inactive. For the same compound, the compound was called inactive in assay [7].

Regarding `CCCN(CC)CC1COC2(CCC(C(C)(C)C)CC2)O1` (configuration not stated), the result in [1], in [2], in [4], in assay [8], in [10] and in assay [7] was inactive. Further, the AC50 is 0.199 µM (active) in [3], 3.97 µM (active) in [5] and 1.03 µM (active) in assay [9].

On to `CC1(C)CCC(=Cc2ccc(Cl)cc2)C1(O)Cn1cncn1` (configuration not stated), for which the AC50 is 4.01 µM (active) in assay [1]; 1.66 µM (active) in assay [3]; 3.17 µM (active) in [5]; 78.2 µM (active) in [8]; 28.9 µM (active) in assay [9]. Besides, the compound was classed as inactive in assay [2], in [4], in [11], in assay [10] and in [7].

As to `CCOP(=O)(OCC)Oc1nc(Cl)c(Cl)cc1Cl`, the AC50 in assay [1] is 3.97 µM (active); in assay [3], 4.58 µM (active); in assay [7] it was 1.15 µM (active). Moreover, the call in [2] and in [6] was inactive.

`CC1(C)CON(Cc2ccccc2Cl)C1=O`: the AC50 was 3.23 µM (active) in assay [1] and 72.5 µM (active) in assay [9]. For the same compound, the compound was called inactive in assay [2], in [3], in assay [6], in [8], in assay [10] and in assay [7].

As to `CC(C)Oc1cccc(NC(=O)c2ccccc2C(F)(F)F)c1`, the AC50 in assay [1] was 5.34 µM (active); in [3] it was 7.17 µM (active); in assay [4] it was 0.858 nM (active); in assay [5], 36.6 µM (active); in [10], 71.1 µM (active); in assay [7], 34.2 µM (active). Moreover, in assay [2], the compound was called inactive.

Take `C=CCOC(=O)C(C)(C)OC(=O)c1cc(-n2c(=O)cc(C(F)(F)F)n(C)c2=O)ccc1Cl`: the AC50 in assay [1] was 0.168 µM (active). For the same compound, the result in [2], in assay [12], in [4], in assay [5] and in [7] was inactive.

For `COc1cc(OC)nc(NC(=O)NS(=O)(=O)c2ncccc2OCC(F)(F)F)n1`, the compound was called inactive in assay [1], in assay [2], in [12], in assay [3], in assay [4] and in assay [5]. For the same compound, the outcome in [6], in assay [8], in [9] and in assay [7] was inactive.

As to `OC(c1ccc(Cl)cc1)(c1ccc(Cl)cc1)C(Cl)(Cl)Cl`, the AC50 is 4.47 µM (active) in assay [1] and 20 µM (active) in assay [5]. For the same compound, the result in [2], in assay [3], in [4], in assay [13] and in assay [7] was inactive.

In general, AC50 refers to the concentration at which the activity in the assay is half-maximal.
